This note sets out measurements from PubChem BioAssay AID589 (National Center for Advancing Translational Sciences (NCATS), 2007).

About 6,200 (11%) of roughly 59,000 compounds were called active. Roughly 9% stayed inconclusive and do not appear here. Rule as the data show it: active = max dye-equivalent concentration above about 10 nM; inconclusive = mostly about 1.1 nM to 9.6 nM; inactive = weaker than that. The full list was thinned out, with actives kept by preference.

The assay in a line: qHTS Assay for Spectroscopic Profiling in 4-MU Spectral Region. The conditions noted are these: compound autofluorescence, 340/450 nm, 4-MU equivalents; hits give high values. The gist of the method:
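Compounds in 100 mM Tris, pH 8.0, incubated 15 min at room temperature, then fluorescence read at 340 nm excitation/450 nm emission. Signal converted to 4-MU dye-equivalent concentration using an on-plate six-point 4-MU standard curve.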
A general note: Quantitative high-throughput screening tests each substance at several concentrations.
Consider `Cc1csc(NC(=O)CN2CCCCCC2)n1`, for which the max dye-equivalent concentration entry is “inactive”.
Take `Cc1c(C(=O)N2CCOCC2)[nH]c2ccc(OCc3ccccc3)cc12`: the max dye-equivalent concentration result was “inactive”.
With `C/C=C1\C(=O)C[C@@H]2[C@@H]3CCC4=CC(=O)CC[C@@]4(C)[C@H]3CC[C@@]12C` the figure was 12 nM (active); with `CCc1nnc(NC(=O)c2c(O)c3c([nH]c2=O)CCCC3)s1`, “inactive”; with `N#Cc1c(NC(=O)CSc2nc3ccccc3c(=O)n2Cc2ccco2)sc2c1CCCC2`, “inactive”.
With `O=C(CN(CC1CCCO1)C(=O)CNS(=O)(=O)c1ccccc1)NCc1ccccc1` (stereo not given), the max dye-equivalent concentration entry was “inactive”.
In the case of `CCOC(=O)C1C(=O)OC2(CCCC2)C1C(=O)OCC` (stereo not given), the max dye-equivalent concentration entry was “inactive”.
As for `CCOC(=O)c1cc(NC(=O)SCC(=O)O)c(C)nc1C`, the max dye-equivalent concentration entry is “inactive”.
With `C=CCNc1nnc(SCC(=O)N2CCCCC2)c2ccccc12` the figure was 16 nM (active).
For `O=C(Nc1c(Cl)cccc1Cl)C1CCC1` the value was “inactive”; for `COc1ccc(C(=O)n2nc(-c3ccc(Cl)cc3)nc2N)cc1OC`, “inactive”; for `COc1ccc(-c2nc(-c3ccccc3)no2)c(OC)c1`, “inactive”.
For `CN1C(=O)C[C@H](c2ccccc2)C1=O` the value was “inactive”; for `COc1ccc(NC(=O)N2CC3(CCN(C(C)=O)CC3)C2)cc1`, “inactive”; for `CCOC(=O)N1CCN(C(=O)c2cc3c(ccc4ccccc43)oc2=O)CC1`, 1500 nM (active).
As to `CNc1cc(-c2c(C)noc2C)ncn1`, the max dye-equivalent concentration result is “inactive”.
As for `CCOC(=O)N1CCC(C(N)=O)CC1`, the max dye-equivalent concentration result is “inactive”.
For `O=C(OC1CCOC1=O)c1ccc(-c2nc3ccccc3s2)s1` (stereo not given), the max dye-equivalent concentration is 550 nM (active).
Consider `Cc1ccc(OCC(=O)Nc2ccc(-c3nc4ncccc4o3)cc2)cc1`, for which the max dye-equivalent concentration was 25 nM (active).
As to `Cc1ccc(S(=O)(=O)NC(=O)NN2C[C@H]3CCC[C@@H]3C2)cc1`, the max dye-equivalent concentration result is “inactive”.
On to `CC(C(=O)O)N1C(=O)c2cccc3cccc1c23` (stereo not given), for which the max dye-equivalent concentration is 15 nM (active).
For `Cc1ccc(S(=O)(=O)N2CCC(C(=O)OCC(=O)N3CC(=O)Nc4ccccc43)CC2)cc1` the value was “inactive”; for `O=C(O)C1=CCCN(CCON=C(c2ccccc2)c2ccccc2)C1`, “inactive”.
For the compound `COc1ccc(-c2n[nH]c(C)c2-c2ccc(OC)c(OC)c2)c(O)c1`, the max dye-equivalent concentration entry is “inactive”.
For `Cc1cc(NC(=O)COC(=O)c2ccc(F)c(S(=O)(=O)N3CCOCC3)c2)no1` the value was “inactive”.
For `COc1ccc2oc(=O)c(C(=O)N3CCCc4ccccc43)cc2c1` the value was “inactive”; for `CS(=O)(=O)N(CC(=O)N1CCN(Cc2ccc3c(c2)OCO3)CC1)c1ccc2c(c1)OCO2`, “inactive”.
With `Cc1cc(Cl)c(S(=O)(=O)NCC2CCCO2)cc1OCC(N)=O` (stereo not given), the max dye-equivalent concentration entry is “inactive”.
Regarding `Cc1cccc(N(CC(O)CN(C)C)S(=O)(=O)c2ccccc2)c1` (stereo not given), the max dye-equivalent concentration result is “inactive”.
For `CCOC(=O)c1c(C)[nH]c(C)c1C(=O)CSc1nc(N)cc(N)n1` the value was “inactive”.
`Cc1ccc2c(c1)sc1ncc(NC(=O)c3ccccc3)c(=O)n12`: the max dye-equivalent concentration was 55 nM (active).
Turning to `CCOC(=O)c1cc2cc(C)ccc2[nH]1`, the max dye-equivalent concentration result is “inactive”.
As for `Cn1c(=O)n(CCc2ccccc2)c(=O)c2c1nc1n2CCCN1c1ccccc1`, the max dye-equivalent concentration result is “inactive”.
With `CC1CN(C(=O)CN2C(=O)NC(C)(c3ccccc3)C2=O)CC(C)O1` (stereo not given) the entry was “inactive”.
For the compound `O=C(NC1CC2CCCC(C1)N2C(=O)N1CCCCC1)C1CCCCC1` (stereo not given), the max dye-equivalent concentration entry was “inactive”.
For `Oc1c(C(c2ccccn2)N2CCOCC2)ccc2cccnc12` (stereo not given) the value was “inactive”; for `COc1ccc(OCCCON2C(=O)c3ccccc3C2=O)cc1`, “inactive”.
As to `Cc1occc1C(=O)Nc1cccc(Cn2cccn2)c1`, the max dye-equivalent concentration result was “inactive”.
For `Cc1cc(C(=O)OCC(=O)NCc2ccco2)c(C)n1-c1ccccc1` the value was “inactive”; for `NC(=O)COc1ccc2c3c(c(=O)oc2c1)CCCCC3`, 26 nM (active).
On to `CCOc1ccccc1-n1c(SCC(=O)N2CCCC2)nnc1-c1ccoc1C`, for which the max dye-equivalent concentration result is “inactive”.
Take `FC(F)(F)c1ccccc1-c1nc(-n2ccnc2)c2ccccc2n1`: the max dye-equivalent concentration result is “inactive”.
Turning to `Nc1nc(SCCOc2ccccc2)n[nH]1`, the max dye-equivalent concentration result was “inactive”.
Take `O=c1c(-c2ccc(F)cc2)nc2cncnc2n1-c1ccccc1`: the max dye-equivalent concentration entry was “inactive”.
With `COc1ccccc1C(=O)N1CCNC(=O)C1CC(=O)Nc1ccc(Cl)cc1` (stereo not given), the max dye-equivalent concentration result is “inactive”.
As to `Nc1ccc2[nH]cc(CCC(=O)O)c2c1`, the max dye-equivalent concentration entry is “inactive”.
With `COc1cccc(Nc2ncc3ncc(=O)n(C4CC4)c3n2)c1` the entry was “inactive”.
In the case of `CC(=O)c1c(N2CCOCC2)nc(=S)n(Cc2ccccc2)c1C`, the max dye-equivalent concentration entry is “inactive”.
As for `Clc1ccc(C=Nc2ccc3c(c2)Cc2ccccc2-3)c(Cl)c1`, the max dye-equivalent concentration entry was “inactive”.
Turning to `O=c1oc2c(CN3CCCCC3)c(O)ccc2c2c1CCCCC2`, the max dye-equivalent concentration was 12000 nM (active).
Take `COC(=O)c1ccccc1NC(=O)c1ccccc1NS(C)(=O)=O`: the max dye-equivalent concentration entry is “inactive”.
With `CC(C(=O)N1CCOCC1)N1c2cccc3cccc(c23)S1(=O)=O` (stereo not given), the max dye-equivalent concentration was 74 nM (active).
On to `COc1ccc(-c2cc(C(F)(F)F)nc(SCCC(=O)NCc3ccco3)n2)cc1`, for which the max dye-equivalent concentration entry is “inactive”.
Take `CCn1c(COc2cccc(OC)c2)nnc1SCC(=O)N1CCOCC1`: the max dye-equivalent concentration result is “inactive”.
With `COc1ccc(OC)c([C@H](O)CNC(=O)CN)c1` the entry was “inactive”.
In the case of `CCOc1ccccc1Oc1cn[nH]c1-c1ccc(OC)cc1O`, the max dye-equivalent concentration result is “inactive”.
`Cc1cc(C)n(C(=O)c2ccc(S(=O)(=O)N3CCCC3)cc2)n1`: the max dye-equivalent concentration result is “inactive”.
Take `CN(c1nc2ccccc2n2c(-c3ccco3)nnc12)S(=O)(=O)c1ccccc1`: the max dye-equivalent concentration was 39 nM (active).
As to `FC(F)(F)c1cc(-c2cccs2)nc(NCc2ccco2)n1`, the max dye-equivalent concentration is 20 nM (active).
As to `O=C(Cc1c(F)cccc1Cl)N1CCN(C(=O)c2ccco2)CC1`, the max dye-equivalent concentration entry was “inactive”.
Take `O=C1CC(c2ccccc2)C(=O)N1c1cccc(O)c1` (stereo not given): the max dye-equivalent concentration result was “inactive”.
For the compound `Cc1cc2nc(-c3ccc(NC(=O)c4cccnc4)cc3)oc2cc1C`, the max dye-equivalent concentration was 15 nM (active).
Take `COc1ccc(S(=O)(=O)N2CCOCC2)cc1C(=O)Nc1nc2ccccc2s1`: the max dye-equivalent concentration is 35 nM (active).
For `COc1cccc(-c2nc(S(=O)(=O)c3ccccc3)c(N3CCOCC3)o2)c1` the value was “inactive”; for `CCOc1nc(OCC)nc(-n2cc(-c3ccccc3)nn2)n1`, “inactive”; for `O=C(CSc1nnc(-c2ccccn2)n1-c1ccccc1)Nc1ccc2c(c1)OCO2`, “inactive”.
For `COc1c(C)cccc1C(=O)Nc1cc(Cl)ccc1N1CCOCC1`, the max dye-equivalent concentration entry is “inactive”.
As to `COCCNC(=O)c1snc2ccc(Cl)cc12`, the max dye-equivalent concentration is 49 nM (active).
Regarding `OCCN1CCN(CC/C=C2\c3ccccc3Sc3ccc(C(F)(F)F)cc32)CC1`, the max dye-equivalent concentration entry is “inactive”.
With `CCOP1(=O)C=C(C(C)(C)C)OC1c1ccc(F)cc1` (stereo not given), the max dye-equivalent concentration result was “inactive”.
